# PrPC TRFRET: cell surface PrPC inhibition, primary TR-FRET screen. P04156. inhibition, % at 13.8 µM. actives 0.43% (n = 370,000). TR-FRET read-out; in the data active = inhibition above about 24%; also: 0% = median of the test wells and 100% = reference compound wells
# BJeLR viability: BJeLR cell viability loss | BJeLR (HRASV12) viability, CellTiter-Glo ATP luminescence, 48 h | inhibition, % (no concentration beside the values) | actives 0.17% (n = 300,000) | AID 1554; in the data active = inhibition above about 50%
# Yp Topo-I inh: Y. pestis Topo-I inhibition via cleavage products; Y. pestis Topo-I cleavage product accumulation, plate reader; actives 0.064% (n = 360,000); activity, % at 10 µM; in the data active = activity above about 50%, passing the limit was not always enough
# PfHsp40 rescue: compounds rescuing yeast from Plasmodium falciparum HSP40 toxicity; actives 0.68% (n = 340,000); growth rescue, % at 12.5 µM; S. cerevisiae expressing PfHsp40, growth rescue, ATP luminescence; AID 504582; in the data active = growth rescue above about 28%, passing the limit was not always enough;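 also: yeast W303a lacking pdr1 and pdr3 grown in galactose medium; growth measured after three days at 30 °C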
# PrP UTR inh: suppresses PrP 5' UTR mRNA reporter expression | cell-based PrP 5' UTR mRNA reporter, plate reader | inhibition, % (concentration not given with the values) | actives 0.35% (n = 340,000) | AID 488862; in the data active = inhibition above about 52%; also: 0 = median of the neutral control wells
# CCHFV vOTU inh: blocks the CCHF virus ovarian tumor domain protease | actives 0.55% (n = 370,000) | AID 651958 | inhibition, % at 11.5 µM | CCHFV vOTU protease, Pep-AMC fluorescence; in the data active = inhibition above about 30%; also: 0% = vehicle wells with enzyme and 100% = no enzyme wells
# Active calls of the source: *; / = not tested or not shown. In the library only some 2% were active in any assay of this set; here they are far more common.
SMILES,PrPC TRFRET,BJeLR viability,Yp Topo-I inh,PfHsp40 rescue,PrP UTR inh,CCHFV vOTU inh
CCN(CCO)C1CC(=O)N(c2ccccc2C)C1=O (stereo not drawn),/,6,-3,75*,-20,/
CCC(C)c1ccc(C(C)NC(=S)NC2CCCCC2)cc1 (stereo not drawn),15,-8,31,-1,-22,-6
C=C1C(=O)OC2CC1C(O)CC(C)=CCCC(C)=CC(O)CC2C (stereo not drawn),33*,/,20,-1,-50,-7
Cc1cc(C)cc(NC(=O)/C=C/c2ccc([N+](=O)[O-])s2)c1,8,-3,1,0,-33,-3
Cc1cccc(CSc2nnnn2-c2ccccc2)c1,6,-5,12,33*,-2,2
CCN(CC)c1ccc(NC(=O)CSc2nnc(SCc3ccc(Cl)cc3)s2)cc1,-5,/,/,/,/,2
CCc1sc(C(=O)Nc2nc(-c3ccccn3)cs2)cc1C,/,/,-7,441*,19,/
CCOc1ccc2nc(NC(=O)c3ccoc3C)sc2c1,19,81*,-24,-5,-16,11
Cc1cc(NS(=O)(=O)c2ccc(CC(C)C)cc2)no1,-3,1,8,40*,-7,7
COc1ccc2nc(NC3=NCCN3)sc2c1,6,4,-2,126*,-85,-2
Cc1ccccc1CN1[C@@H](C)[C@H](c2ccccc2)Oc2cccc(N3CCCC3)c2S1(=O)=O,-2,/,/,/,/,9
C#CCNC(=O)C[C@H]1C[C@@]2(C(=O)OC)C(=C[C@H](C(C)(C)C)O[C@@H]2C)N(Cc2ccccc2)C1=O,-1,/,/,/,/,7
O=C(Cc1ccccc1)CC(CC(=O)c1ccccc1)c1ccccc1 (stereo not drawn),-8,/,56*,/,/,11
CCOC(=O)c1cnc(-n2nc(C)cc2C)nc1NCCc1ccccc1,9,9,4,65*,-12,9
CCOC(=O)C1(Cc2ccccc2)CCN(Cc2ccc(C(F)(F)F)cc2)CC1,4,/,/,/,/,9
COc1cc(NC(=O)COC(=O)CC(NC(C)=O)c2ccccc2)cc(OC)c1 (stereo not drawn),-7,10,2,0,-24,-5
COc1ccc(C(=O)N/N=C/c2cccc3cccnc23)cc1,18,-3,-6,-1,-13,6
CCc1ccccc1NC(=O)c1cc(S(=O)(=O)N2CCc3ccccc32)cn1C,9,-4,17,0,-20,13
c1cc(SC2CCCCC2)cc(-c2nc3cnccn3c2NC2CCCCC2)c1,9,/,19,0,0,12
CCNC(=O)CN(c1ccc(Cl)cc1)S(=O)(=O)c1ccccc1,-7,0,-6,0,-14,3
COc1ccc(/C=C2\CC3(OC(=O)c4ccccc4)CCCN2C3)cc1 (stereo not drawn),3,/,/,/,/,11
Cc1ccc(NC(=O)C2CCN(c3ncccn3)CC2)cc1C,4,/,/,/,/,-7
COc1cc2cnc(-c3ccccc3)c(C(=O)c3ccc(OCc4ccccc4)cc3)c2cc1OC,11,/,25,-2,-10,9
O=C(Cn1nc(Cc2ccncc2)c2ccccc2c1=O)N1CCc2ccccc2C1,-7,/,21,-1,-6,66*
CCOC(=O)CCCNC(=O)OC1CC2CC1[C@H]1CCCCN1[C@H]2Cc1ccccc1 (stereo partly drawn),-4,/,/,/,/,-3
SMILES,PrPC TRFRET,BJeLR viability,Yp Topo-I inh,PfHsp40 rescue,PrP UTR inh,CCHFV vOTU inh
COC(=O)COc1ccc(-c2ccc(F)cc2)cc1C=O,2,-2,-4,63*,-24,-10
COc1ccc(-c2cc(-c3ccc(OC)cc3)[nH]n2)cc1,4,-18,8,53*,-63,-1
COc1ccc(C)cc1NC(=O)NNC(=O)c1cc2ccccc2cc1O,2,-11,1,1,-26,20
C#CCN1C(=O)[C@]2(OCCC=C[C@H]2C)c2cc(OC)ccc21,-3,/,/,/,/,-13
CN(C)S(=O)(=O)c1cccc(NC(=S)NNC(=O)c2cc3ccccc3cc2O)c1,-3,/,-1,219*,-13,15
Cc1cccc(/N=C/c2c(O)ccc3oc4c(c23)CCCC4)n1,/,-8,1,13,-12,/
O=C1CC(c2ccccc2)c2cccc(F)c21 (stereo not drawn),7,17,-7,39*,-31,-14
